High-throughput results (PubChem BioAssay)
12-LOX inh – Primary qHTS assay for inhibitors of human arachidonate 12S-lipoxygenase (ALOX12): Round 2. Polyunsaturated fatty acid lipoxygenase ALOX12 (Homo sapiens), P18054. purified 12hLO, xylenol orange hydroperoxide absorbance. Potency, µM (top dose mostly 108 µM), for inactives: at the highest dose activity change, negative = inhibition, actives largely listed as inhibitors. hit rate 1.1% among 580,000. AID 1671190, 2021; also: potency is read from the fitted curve at half-maximal effect
Target sequence (P18054 whole entry, looked up): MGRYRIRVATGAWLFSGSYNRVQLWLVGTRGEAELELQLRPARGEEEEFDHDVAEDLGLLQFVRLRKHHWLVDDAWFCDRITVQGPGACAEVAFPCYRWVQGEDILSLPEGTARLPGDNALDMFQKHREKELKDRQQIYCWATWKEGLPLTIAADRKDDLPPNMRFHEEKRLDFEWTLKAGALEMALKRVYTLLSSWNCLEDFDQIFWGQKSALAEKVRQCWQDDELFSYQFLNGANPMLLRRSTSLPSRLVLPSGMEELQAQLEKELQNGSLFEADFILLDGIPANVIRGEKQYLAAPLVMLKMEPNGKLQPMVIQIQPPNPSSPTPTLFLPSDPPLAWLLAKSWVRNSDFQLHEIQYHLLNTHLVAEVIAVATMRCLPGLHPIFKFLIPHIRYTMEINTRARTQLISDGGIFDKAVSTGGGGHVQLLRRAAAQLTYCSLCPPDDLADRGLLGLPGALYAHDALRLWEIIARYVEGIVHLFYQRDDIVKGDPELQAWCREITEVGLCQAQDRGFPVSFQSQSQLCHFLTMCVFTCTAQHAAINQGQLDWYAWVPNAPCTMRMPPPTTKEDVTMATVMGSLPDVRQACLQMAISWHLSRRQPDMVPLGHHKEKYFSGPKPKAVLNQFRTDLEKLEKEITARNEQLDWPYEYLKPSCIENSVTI
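Purified human 12hLO at 150 nM in 25 mM Hepes, 0.01% Triton X-100, pH 7.0, preincubated 15 min at room temperature with compound. Reaction started with 40 uM arachidonic acid, 30 min at room temperature. Hydroperoxide measured by Fe-xylenol orange, 573/405 nm absorbance ratio.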
HT1080NT lethal – qHTS for induction of synthetic lethality in tumor cells producing 2HG: qHTS for the HT-1080-NT fibrosarcoma cell line; hit rate 1.6% among 360,000; AID 686970, 2013; Potency, µM (doses to about 46.1 µM), inactives show at the highest dose activity, negative = less viability, hits mostly cytotoxic; HT-1080-NT fibrosarcoma viability, CellTiter-Glo ATP luminescence, 48 h;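 also: NT is the 2HG producing partner of a matched IDH1 knockdown line; potency is read from the fitted curve at half-maximal effect; 0% = DMSO-treated cells and -100% = media-only wells without cells; nearly all actives have a fitted effect of over 55% in size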
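Viability by CellTiter-Glo luminescence after 48 h compound exposure at 37C of HT-1080-NT cells (750/well, RPMI, 5% FBS). % activity scaled between DMSO wells and medium-only wells, then curve-fitted and categorized by curve class.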
HT1080 IDH1KD tx – qHTS for induction of synthetic lethality in tumor cells producing 2HG: qHTS for the HT-1080-IDH1KD cell line; HT-1080 IDH1 knockdown viability, ATP luminescence, 48 h; Potency, µM (doses to about 46.1 µM), without a hit: top-dose activity, negative = toxicity, hits mostly cytotoxic; hit rate 2% among 360,000;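 also: potency is read from the fitted curve at half-maximal effect; 0% = DMSO wells and -100% = cell-free medium wells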
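Assay cells: HT-1080 with IDH1 knockdown, 750 per well, RPMI/5% FBS. Exposure: 48 h at 37 °C following 2 h pre-incubation. Read: CellTiter-Glo luminescence; fitted concentration-response, curve class assigned.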
IL-1B inflam inh – qHTS for Inhibitors of Inflammasome Signaling: IL-1-beta AlphaLISA Primary Screen. THP-1 LPS/ATP IL-1B secretion, AlphaLISA, 16 h; stronger effect = lower value. activity change, % at 57.5 µM. hit rate 4.7% among 360,000. AID 743279, 2014; in the data active = activity change below about -50%; inconclusive = mostly about -30% to -49%
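THP-1 cells pretreated 1 hr with compounds (up to 57.5 uM final), then stimulated with LPS (250 ng/mL final) plus ATP (1.25 mM final); secreted IL-1B measured by AlphaLISA after 16 hr, decreased signal indicating inhibition.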
DT40 TDP1 no CPT – qHTS for Inhibitors of human tyrosyl-DNA phosphodiesterase 1 (TDP1): qHTS in cells in absence of CPT; DT40 Tdp1-/- hTDP1 cells, no CPT, ATP luminescence, 48 h; Potency, µM (series often up to 46.2 µM), for the others: at the top dose activity change, negative = growth inhibition, actives largely listed as inhibitors; hit rate 15% among 420,000; AID 686978, 2013; also: potency is read from the fitted curve at half-maximal effect; nearly all actives have a fitted effect of over 55% in size
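Camptothecin absent (DMSO only). Human TDP1-complemented DT40 knockout cells, 400 cells/well, 37 °C for minimum 48 hr; ATP measured via CellTiter-Glo, 30 min dark incubation, luminescence.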
DT40 TDP1 CPT – qHTS for Inhibitors of human tyrosyl-DNA phosphodiesterase 1 (TDP1): qHTS in cells in presence of CPT. chicken DT40 Tdp1-/-;hTDP1 cells + 20 nM CPT, ATP luminescence, 48 h. Potency, µM (top dose mostly 46.2 µM), without a hit: at the top dose activity change, negative = growth inhibition, hits mostly inhibitors. hit rate 12% among 420,000. AID 686979, 2013; also: potency is read from the fitted curve at half-maximal effect; nearly all actives have a fitted effect of over 55% in size
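Cell growth measured by CellTiter-Glo luminescence after a minimum 48 h, 37 C compound exposure with 20 nM CPT in Tdp1-knockout DT40 cells stably expressing hTDP1, seeded 400/well; qHTS titration format.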
* hit, by the source's call; [ ] = remark or other dose. This excerpt belongs to a sample that is enriched for hits. Unless noted, calls follow the shape of the dose curve; as a rule, active = well fitted curve in the direction sought with a large enough effect; inconclusive = small, poorly fitted or top-dose-only effect, or another doubt; inactive = no such curve, though single readings can be large; an effect the other way counts as inactive or inconclusive. Unless noted, % is scaled to controls: 0 for no effect and ±100 for the full control effect.

For CCOc1ccc(-c2cn3c(n2)sc2cc(C(=O)NCCCN4CCCCCC4)ccc23)cc1 the results were 12-LOX inh inconclusive, DT40 TDP1 no CPT 6.5µM* and DT40 TDP1 CPT 5.8µM*.
Cc1cc(NCCCN2CCOCC2)n2c(nc3ccccc32)c1C#N was read as 12-LOX inh 0%, HT1080NT lethal -16%, HT1080 IDH1KD tx -7%, IL-1B inflam inh -21, DT40 TDP1 no CPT -22% and DT40 TDP1 CPT -2%.
`CCN(CC(=O)Nc1ccccc1C(F)(F)F)C(=O)CCc1ccccc1` gave 12-LOX inh -15%, HT1080NT lethal 0%, HT1080 IDH1KD tx 0%, IL-1B inflam inh 9, DT40 TDP1 no CPT -1% and DT40 TDP1 CPT 2%.
For Cc1coc(C)c1C(=O)CC1(O)C(=O)N(Cc2ccccc2)c2ccccc21 (stereo unspecified) the results were 12-LOX inh inconclusive, HT1080NT lethal -8%, HT1080 IDH1KD tx -6%, IL-1B inflam inh -16, DT40 TDP1 no CPT 23µM* and DT40 TDP1 CPT 16µM*.
O=C(NCC1COc2ccccc2O1)c1cccc(S(=O)(=O)N2CCN(c3ccccc3)CC2)c1 (stereo unspecified) was read as 12-LOX inh -9%, HT1080NT lethal -10%, HT1080 IDH1KD tx -19%, IL-1B inflam inh -4, DT40 TDP1 no CPT 21µM* and DT40 TDP1 CPT 18µM*.
Screening O=c1n(-c2ccncc2)nc2n1CCN([S+](=O)([O-])c1cccs1)C2 returned 12-LOX inh 58%.
Screening CC(C)(C)c1cc(CCC(=O)NNC(=O)c2ccco2)cc(C(C)(C)C)c1O returned 12-LOX inh -1%, HT1080NT lethal 0%, HT1080 IDH1KD tx 4%, IL-1B inflam inh 19, DT40 TDP1 no CPT inconclusive and DT40 TDP1 CPT -8%.
`CCCCC(=O)NC(=S)NNC(=O)CCc1ccccc1` gave 12-LOX inh -25%, HT1080NT lethal 3%, HT1080 IDH1KD tx -2%, IL-1B inflam inh 174, DT40 TDP1 no CPT 21µM* and DT40 TDP1 CPT 21µM*.
Screening CCc1ccc2nc(/N=C(\N)NC(=O)c3ccccc3N)nc(C)c2c1 returned 12-LOX inh 52%.
For O=C1/C(=C/c2ccc(C(=O)O)cc2)CCC/C1=C\c1ccc(C(=O)O)cc1 the results were 12-LOX inh -18%, HT1080NT lethal 2%, HT1080 IDH1KD tx 6%, IL-1B inflam inh -4, DT40 TDP1 no CPT -14% and DT40 TDP1 CPT -3%.
CCCCN(C)CCCNC(=O)c1ccc2nc(N3CCCCC3)sc2c1 was read as 12-LOX inh -25%, DT40 TDP1 no CPT inconclusive and DT40 TDP1 CPT 23µM*.
`CC(C)Oc1ccc(CNC(=O)C2CCN(C(=O)c3sccc3-n3cccc3)CC2)cc1` gave 12-LOX inh -15%, DT40 TDP1 no CPT inconclusive and DT40 TDP1 CPT -18%.
`S=C(Nc1ccccc1)N1CCN(c2ccccc2)CC1` gave 12-LOX inh 0%, HT1080NT lethal 5%, HT1080 IDH1KD tx 11%, IL-1B inflam inh -8, DT40 TDP1 no CPT inconclusive and DT40 TDP1 CPT inconclusive.
Screening C/C(=C(\CCOC(=O)c1ccccc1)SS/C(CCOC(=O)c1ccccc1)=C(/C)N(C=O)Cc1cnc(C)nc1N)N(C=O)Cc1cnc(C)nc1N returned DT40 TDP1 no CPT inconclusive and DT40 TDP1 CPT 27µM*.
Screening CCC(=O)C1=C(c2ccc3c(c2)CCCC3)N(C(=O)CC)n2c(CC)nnc2S1 returned 12-LOX inh -9%.
Screening Fc1ccc(-c2nc(-c3ccncc3)no2)cc1 returned 12-LOX inh -14%.
Screening Cc1cc(C)c(C(=O)C(C)OC(=O)Cc2n[nH]c(=O)c3ccccc23)cc1C (stereo unspecified) returned 12-LOX inh inconclusive, HT1080NT lethal -15%, HT1080 IDH1KD tx -16%, IL-1B inflam inh 0, DT40 TDP1 no CPT inconclusive and DT40 TDP1 CPT -17%.
Screening CN(C)C(=O)c1cn(-c2ccccc2)nc1-c1cccc([N+](=O)[O-])c1 returned 12-LOX inh 0%, HT1080NT lethal 11%, HT1080 IDH1KD tx 9%, IL-1B inflam inh -16, DT40 TDP1 no CPT -18% and DT40 TDP1 CPT 2%.
For CCn1c(C(=O)N2CCC(C(=O)NCCCSC3CCCCC3)CC2)cc2sccc21 the results were 12-LOX inh -4%, HT1080NT lethal -12%, HT1080 IDH1KD tx -4%, IL-1B inflam inh 2, DT40 TDP1 no CPT 18µM* and DT40 TDP1 CPT inconclusive.
`CCCCCCn1c(=O)n2n(c1=O)[C@@H]1CN(S(=O)(=O)c3ccc(C)cc3)C[C@]1(O)[C@@H](OC(=O)NCc1ccccc1F)C2` gave 12-LOX inh -48%, HT1080NT lethal inconclusive, HT1080 IDH1KD tx inconclusive, IL-1B inflam inh -1, DT40 TDP1 no CPT inconclusive and DT40 TDP1 CPT inconclusive.
`COc1ccc(C(=O)N2CCCC(C)(C(=O)NS(=O)(=O)C3CC3)C2)cc1` (stereo unspecified) gave 12-LOX inh -16%, HT1080NT lethal 11%, HT1080 IDH1KD tx 20%, IL-1B inflam inh 24, DT40 TDP1 no CPT 1.5µM* and DT40 TDP1 CPT inconclusive.
COC(=O)c1[nH]c2ccc(C)cc2c1NC(=O)CN1CCN(C(=O)c2ccccc2)CC1 was read as 12-LOX inh -22%, HT1080NT lethal 0%, HT1080 IDH1KD tx 0%, IL-1B inflam inh 28, DT40 TDP1 no CPT inconclusive and DT40 TDP1 CPT inconclusive.
CC(=O)c1c(C)nc2ccccn12 was read as 12-LOX inh -4%[57.4 µM], HT1080NT lethal 15%, HT1080 IDH1KD tx 2%, IL-1B inflam inh -5, DT40 TDP1 no CPT 8% and DT40 TDP1 CPT -13%.
For O=C(CN1C(=O)S/C(=C\c2ccc(O)cc2)C1=O)c1ccccc1 the results were 12-LOX inh -15%, HT1080NT lethal inconclusive, HT1080 IDH1KD tx inconclusive, IL-1B inflam inh -77*, DT40 TDP1 no CPT inconclusive and DT40 TDP1 CPT inconclusive.
